Experimental findings from PubChem BioAssay (NCI) are described below.

Structures are written as SMILES. The panel holds about 83,000 compounds, 20% with a hit somewhere; the sample as a whole holds those more often.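 The endpoint reported here, percent growth, reads 100 for growth as untreated, 0 for no net growth and -100 for all cells dead.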 A number with no mark means an inactive call. The source made the active and inactive calls. The calls were made as follows: active = growth percent below 10; inactive = the rest.

This assay concerns MDA-MB-231 breast. The assay can be described thus: NCI-60 one-dose screen, 48 h (100 = growth as untreated, 0 = no growth, -100 = all killed). Particulars: 10 µM.
As to `Cc1ccc(-c2nc3ccc(C(=O)N=Nc4c(O)[nH]c5ccc(Br)cc45)cc3[nH]2)cc1`, the growth is 23%.

`CCCCCc1ccc(S(=O)(=O)Nc2cc(-c3csc(N(C)C(C)=O)n3)ccc2N2CCN(C)CC2)cc1`: the growth was -2.21% (active).

For `Cc1ccc(NC(=O)NCn2c(=O)[nH]c3ccccc3c2=O)cc1`, the growth is 40.7%.

Turning to `Cc1ccc(C(=O)NCCCNc2nc(Nc3ccc(N4CCN(C)CC4)cc3)nc3ccsc23)cc1`, the growth was 44.4%.

With `CNC(=O)c1cccc(N2CCc3c2ccc(NC(=O)Nc2ccc(N4CCN(C)CC4)c(C(F)(F)F)c2)c3F)c1`, the growth is -94.8% (active).

On to `COC1CC(Cn2cc(COc3ccc4ccc(=O)oc4c3)nn2)C(OCc2ccccc2)C(OCc2ccccc2)C1OCc1ccccc1` (stereo not drawn), for which the growth was 99.7%.

For the compound `Cc1ccc(NC(=O)c2ccc(-n3c(=O)[nH]c4ccccc4c3=O)cc2)cc1`, the growth was 64.6%.

Take `O=C(Cn1cc(CSc2nnc3oc4ccccc4n23)nn1)Nc1ccc(Br)cc1`: the growth is 35.5%.

With `NC(=Nc1ccc(OCCCCCCCCn2ccnn2)cc1)c1ccccc1`, the growth was 13.8%.

For the compound `C=C(C)[C@@H]1CC[C@]2(C)[C@H](CC=C3[C@@H]4CC(C)(C)CC[C@]4(C(=O)N4CCOCC4)CC[C@]32C)[C@@]1(C)CCCN`, the growth was -91.4% (active).

Regarding `CC(=C(c1ccc(OCCN2CCCCC2)cc1)c1ccc(OCCN2CCCCC2)cc1)c1ccccc1`, the growth was 4.97% (active).

For `CN1CCN(c2ccc(Nc3nc(NCCCNC(=O)c4ccccc4)c4sccc4n3)cc2)CC1`, the growth is 88.6%.

As to `COc1cccc(C(N)=Nc2ccc(OCCCCCCn3cncn3)cc2)c1`, the growth was 13.6%.

In the case of `O=C(CS(=O)(=O)c1oc(-c2ccc(Cl)cc2)nc1S(=O)(=O)c1ccccc1)N1CCCC1`, the growth was -88.3% (active).

Take `CC1(C)CC[C@]2(C(=O)N3CCOCC3)CC[C@]3(C)C(=CC[C@@H]4[C@@]5(C)CC[C@H](NCO)C(C)(C)[C@@H]5CC[C@]43C)[C@H]2C1`: the growth was -97.6% (active).

For the compound `CC(=O)NCC1=C(C)C=C2C(=O)[C@](C)(O)C3(CC3)C(C)=C21`, the growth is -61.5% (active).

Regarding `C#Cc1ccc(S(=O)(=O)Nc2cccc(-c3csc(NC(C)=O)n3)c2)cc1`, the growth is 84.5%.

Turning to `C=C[C@H]1[C@H](O[C@@H]2OC(CO)[C@@H](O)[C@H](O)C2OC(=O)c2c(O)cc(O)cc2-c2cccc(O)c2)OC=C2C(=O)OCC[C@H]21` (stereo partly drawn), the growth is 96.1%.

For `O=C(c1ccc(-n2c(=O)[nH]c3ccccc3c2=O)cc1)N1CCOCC1`, the growth is 95.5%.

Consider `CCN(CC)CCOc1ccc(C(=C(C)c2ccccc2)c2ccc(OCCN(CC)CC)cc2)cc1`, for which the growth is -60.4% (active).

With `CNC(=O)c1cc(-c2ccc(NC(=O)Nc3ccc(C)cc3)cc2)nc2cccnc12`, the growth is 93.3%.

Consider `O=C(Cn1cc(CSc2nnc3oc4ccccc4n23)nn1)Nc1cccc(Cl)c1`, for which the growth was 63.4%.

With `CC1(C)CC[C@]2(C(=O)NCCCNCCCCNCCCN)CC[C@]3(C)C(=CC[C@@H]4[C@@]5(C)Cc6c([nH]c7ccccc67)C(C)(C)[C@@H]5CC[C@]43C)[C@H]2C1`, the growth is -7.91% (active).

`CCC(C)S(=O)(=O)c1oc(-c2ccc(C)cc2)nc1S(=O)(=O)c1ccccc1` (stereo not drawn): the growth was -88.1% (active).

As for `CC(=O)Nc1nc(-c2ccc(N3CCN(C)CC3)c(NS(=O)(=O)c3cccc4c(N(C)C)cccc34)c2)cs1`, the growth is 65%.

For the compound `N[C@@H](CSSC[C@H](N)C(=O)Nc1ccc(OCC2CCCC2)cc1)C(=O)Nc1ccc(OCC2CCCC2)cc1`, the growth was -97.4% (active).

In the case of `O=C(Nc1ccncc1)c1ccc(-n2c(=O)[nH]c3ccccc3c2=O)cc1`, the growth is 98.2%.

With `CN1CCN(c2ccc(Nc3nc(NCCCNC(=O)c4ccc(F)cc4)c4sccc4n3)cc2)CC1`, the growth was 58.1%.

For the compound `CC1(C)CC[C@]2(C(=O)O)CC[C@]3(C)C(=CC[C@@H]4[C@@]5(C)C/C(=C/c6ccncc6)[C@H](O)C(C)(C)[C@@H]5CC[C@]43C)[C@@H]2C1`, the growth is 34.1%.

Take `Cc1cc2c(c(O)c1Br)-c1ncoc1C(=O)[C@]1(C)CC[C@H](C(C)C)[C@H]21`: the growth is 48.9%.

As for `Cc1ccc(/C=C(\C#N)n2nnc3c(F)cccc32)cc1`, the growth was -18.1% (active).

Regarding `Cc1cc(C)nc(SCC(=O)Nc2ccc(S(N)(=O)=O)cc2)n1`, the growth is 103%.

As for `COc1ccc(-c2nc(S(=O)(=O)c3ccc(C)cc3)c(S(=O)(=O)CC(=O)N(C)Cc3ccccc3)o2)cc1`, the growth was 2.89% (active).

`O=c1[nH][nH]c(Nc2ccccc2)c1N=Nc1ccc(F)cc1`: the growth was 86.6%.

Turning to `CN1CCN(c2ccc(Nc3nc(NCCCNC(=O)C4CCCCC4)c4sccc4n3)cc2)CC1`, the growth was 39%.

Consider `COc1ccc(-c2nc(S(=O)(=O)c3ccccc3)c(S(C)(=O)=O)o2)cc1`, for which the growth was -76.2% (active).

As for `c1ccc(C(=C(c2ccc(OCCN3CCCCC3)cc2)c2ccc(OCCN3CCCCC3)cc2)C2CCCC2)cc1`, the growth is -94.4% (active).

In the case of `COc1ccc(C(C)=C(c2ccc(OCCCN(C)C)cc2)c2ccc(OCCCN(C)C)cc2)cc1`, the growth was -97.4% (active).
